From PubChem
AF4-AF9 inh: MLL-AF4/AF9 protein interaction inhibition; 350,000 tested, 0.47% active; P42568; AID 651704; AlphaScreen, biotin-AF4 peptide binding to FLAG-AF9; inhibition, % at 10 µM;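 active = every replicate reaching a set inhibition limit, whatever the replicate mean, cut at about 25% in these data; inconclusive = mean inhibition reaches that limit but some replicates miss it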;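 note: 0% = plate neutral control median and 100% = total signal loss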
Target sequence (P42568 whole entry, looked up): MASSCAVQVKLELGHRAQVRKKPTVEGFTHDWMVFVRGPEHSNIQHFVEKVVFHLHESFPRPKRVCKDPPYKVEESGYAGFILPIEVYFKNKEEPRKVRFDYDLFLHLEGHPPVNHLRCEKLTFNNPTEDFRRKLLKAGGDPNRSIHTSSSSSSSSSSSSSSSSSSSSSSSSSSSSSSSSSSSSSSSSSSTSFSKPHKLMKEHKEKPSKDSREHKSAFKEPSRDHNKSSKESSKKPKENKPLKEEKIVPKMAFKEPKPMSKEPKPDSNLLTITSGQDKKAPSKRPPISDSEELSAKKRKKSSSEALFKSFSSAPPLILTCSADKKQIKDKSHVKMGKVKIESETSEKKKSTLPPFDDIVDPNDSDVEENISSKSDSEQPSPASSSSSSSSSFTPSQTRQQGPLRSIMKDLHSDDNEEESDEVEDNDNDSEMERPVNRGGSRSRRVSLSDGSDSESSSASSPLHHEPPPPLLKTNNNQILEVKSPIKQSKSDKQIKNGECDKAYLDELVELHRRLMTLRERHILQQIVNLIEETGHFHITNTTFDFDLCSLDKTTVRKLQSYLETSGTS
MITF TRPM1 HTS: increases MITF-driven TRPM1 promoter luciferase signal; SK-MEL-5 TRPM1-promoter luciferase, 24 h; % of positive control, neutral wells = 0; activation, % at 12.5 µM; 300,000 tested, 0.75% active; AID 588334;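 active = mean activation of at least 80% with every replicate also reaching 80%; inconclusive = mean reaches 80% but some replicate falls short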;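 note: 0% = neutral control wells and 100% = parthenolide positive control wells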
rRNA inh HTS: inhibitors of bacterial rRNA selective over humanized ribosomes. E. coli WT GFP vs humanized-ribosome RFP mutants, fluorescence, 24 h; active compounds read low; DMSO median 0, no signal -100. GFP signal change (wild-type ribosome), % (concentration not given with the values). 350,000 tested, 1.6% active;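 active = significant combined selectivity score with lowered wild-type GFP, culture density cut under 30%, mutant RFP and density less affected; inactive = any of these conditions unmet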
esBAF inh: blocks esBAF chromatin remodeling in mouse ES cells; Bmi1-luciferase knock-in reporter, 24 h; 100% = twice the neutral-well signal; reporter increase, % at 12.5 µM; 350,000 tested, 2% active; AID 602393; in the data active = activation above about 40%; inconclusive = no clear call, values can overlap the other calls;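 note: 0% = median of the plate's neutral control wells and 100% = double that signal; a rise in the Bmi1 reporter signal indicates esBAF inhibition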
Wnt bcat act: Wnt/beta-catenin pathway activation; Wnt/beta-catenin reporter cell assay, activator, plate reader; activation, % at 9.35 µM; 300,000 tested, 1.2% active; in the data active = activation above about 30%, passing the limit was not always enough; inconclusive = no clear call, values can overlap the other calls;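 note: 0% = neutral control wells and 100% = positive control wells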
* hit, by the source's call; u = inconclusive; x = no result given; + = active, no number. In the library only some 3.7% were active in any assay of this set; here they are far more common.

SMILES	AF4-AF9 inh	MITF TRPM1 HTS	rRNA inh HTS	esBAF inh	Wnt bcat act
COc1cc(Br)cc(/C=N/N(CCO)C2=NS(=O)(=O)c3ccccc32)c1OC	0.6	4.0	-21.5*	6.6	-3.6
COc1ccc(C2NN=C(c3ccc(C)cc3)S2)cc1OC (stereo not drawn)	0.4	56.7	16.9	x	40.7*
COc1ccc(NC(=O)Nc2ccc3c(c2)C(=O)N([C@H](C)CO)C[C@H](C)[C@H](CN(C)C(=O)Nc2ccccc2)OCCCC[C@@H](C)O3)cc1	-10.2	x	3.9	1.8	x
Cc1nc2ccc(NC(=O)c3ccccc3)cc2s1	-1.4	58.7	4.2	x	u
O=C1CC(c2ccc(O)c(O)c2)Oc2cc(O)cc(O)c21 (stereo not drawn)	1.4	14.5	x	7.5	-0.8
O=C(Cn1ccccc1=O)c1ccc(Cl)cc1	-0.9	-5.1	1.1	x	-1.4
O=C(CSC1CCc2ccccc21)NNC(=O)Nc1ccc(Cl)cc1 (stereo not drawn)	-0.6	x	-60.3	x	37.6*
Cc1ccc(-c2nnc(Nc3ccc(CC(N)=O)cc3)c3ccccc23)cc1S(=O)(=O)NCC1CCCO1 (stereo not drawn)	x	-2.2	-30.7*	x	-3.0
CCOc1cc(/C=C2\SC(=Nc3ccc(CC)cc3)NC2=O)ccc1OCC(=O)O	-65.1	5.5	-11.0	x	0.3
O=C(NNc1ccc([N+](=O)[O-])cc1)C1C2CCCCC21 (stereo not drawn)	x	-2.2	x	x	2.7
O=C(Oc1ccc(-c2ccccc2)cc1)N1CCCCC1	x	126.7*	x	u	x
C=C(C)CNC(=O)CCc1nnc(Cc2cccc(C(F)(F)F)c2)o1	-0.6	77.9	x	x	55.7*
COc1cccc(C=NN2CCCCCC2)c1OC	9.7	53.7	4.4	45.0*	-3.0
Cc1ccc(/C=C2\SC(=S)N(NS(=O)(=O)c3ccc(C)cc3)C2=O)cc1	0.7	x	-39.5	1.7	2.5
Cc1nc2cc(C(=O)O)ccc2s1	x	62.1	x	73.2*	x
CCOC(=O)C1CCN(c2ccc(-c3cccs3)nn2)CC1	0.9	83.5*	-8.2	32.4	38.0*
CC(=O)c1sc(NC(=O)c2cc3c(C)nn(-c4ccccc4)c3s2)nc1C	x	-15.4	x	x	-8.2
C/C(=N\NC(=O)c1ccc(Cn2cc(Br)cn2)o1)c1ccc(NC(=O)c2ccoc2C)cc1	0.2	54.3	-21.5	46.8*	10.6
CC1CCN(C(=O)CCCl)c2ccccc21 (stereo not drawn)	-2.2	15.3	x	-8.5	0.0
O=C(NCc1cccnc1)C(=O)Nc1nc(C23CC4CC(CC(C4)C2)C3)cs1	7.2	0.3	-26.6*	-2.0	-3.6
COc1ccc(CN(CC(=O)NCc2ccco2)C(=O)CCC(=O)Nc2nccs2)cc1	x	8.0	x	2.8	x
CC1(C)CC2CC(C)(CN2C(=O)CCCN2C(=O)c3ccccc3C2=O)C1 (stereo not drawn)	x	-5.2	x	-7.3	x
Fc1ccccc1OCCCCN1CCCCC1	1.7	+	18.4	5.9	-0.5
Cc1ccc(NC(=O)CN(C)CC(=O)Nc2ccc3c(c2)OCO3)cc1	-0.2	x	-7.8	-5.0	-2.5
Cc1ccc(NCCC(=O)c2cccs2)cc1C	15.8	106.1*	-7.7	67.6*	-0.7
SMILES	AF4-AF9 inh	MITF TRPM1 HTS	rRNA inh HTS	esBAF inh	Wnt bcat act
Nc1c(N=Nc2ccccc2F)c(=O)[nH]n1-c1ccccc1	x	54.2	x	69.4*	10.8
CC1Cc2ccccc2N1S(=O)(=O)c1cnc(Cl)c(Br)c1 (stereo not drawn)	-6.7	-22.3	-26.8*	x	-0.6
CC(C)C[C@@H](CO)N1CCN(CC(C)C)CCC1=O	x	3.3	x	-0.5	-2.4
CN1CCCC1CCNc1ccc2sc3ccccc3c(=O)c2c1 (stereo not drawn)	26.3*	108.3*	-0.9	-1.8	9.9
CC(C)OCCCN1CN(S(=O)(=O)c2ccccc2)c2nc3ccccc3nc21	x	37.9	x	43.4*	6.6
CCN(CC)CC(=O)Nc1cccc(S(=O)(=O)N2CCCC2)c1	0.3	1.6	1.5	0.2	-3.1
CSc1nc2sc3c(c2c(=O)[nH]1)CCC(C)C3 (stereo not drawn)	x	33.1	5.3	62.1*	x
O=C(c1cccc(-c2nnc(-c3ccccc3)o2)c1)N1CCCCC1	x	50.7	x	72.4*	x
Cc1sc(NC(=O)Nc2ccccc2)c(C(N)=O)c1C	-1.2	40.0	3.1	u	33.0*
Cc1cccc(OCCC(=O)N(C)CC(=O)Nc2cccc3ccccc23)c1	-1.0	2.1	-19.9*	x	1.2
O=C(Nc1ccc2c(c1)OC1(CCCC1)O2)C1CC1	x	36.6	x	41.8*	x
CCOC(=O)c1c(-c2ccccc2)nc2cc(C)ccn12	x	x	x	51.6*	20.9
CS(=O)(=O)N1CCc2cc(C(=O)N3CCN(c4ccccc4)CC3)ccc21	1.5	-8.6	2.0	10.4	0.7
COc1ccc(-n2c(SCC(=O)/C(C#N)=C(\C)N)nc3ccccc3c2=O)cc1OC	4.1	1.9	12.1	x	-4.0
CCCC(=O)Nc1ccc2c(c1)OC[C@@H](C)N(C(=O)c1cnccn1)C[C@@H](C)[C@H](OC)CN(C)C2=O	-1.1	x	1.5	-1.0	x
N#Cc1cc2c(nc1SCC(=O)N1CCCCC1)CCCC2	x	7.8	x	37.6	5.8
O=C(O)c1cc(NN=C2CCN(Cc3ccccc3)CC2)ccc1Cl	2.8	28.2	1.4	50.9*	0.8
COc1ccc2cc(C(=O)OC(C)C)sc(=O)c2c1OC	x	39.3	x	53.2*	x
COc1ccc(-n2c(=O)n(Cc3ccccc3)c(=O)c3[nH]cnc32)cc1	-4.8	0.7	2.5	-1.7	0.6
CC(C)(C)c1ccc(OCc2ccc(C(=O)NN)o2)cc1	-1.0	58.2	-7.3	x	-1.1
CCOc1ccc(Cl)cc1CSc1ncn[nH]1	-0.3	0.2	-22.1*	x	-3.0
Cc1ccc(N2C(=NC(=O)c3ccccc3)SC3CS(=O)(=O)CC32)cc1 (stereo not drawn)	-1.9	0.9	-9.4	x	0.3
O=C(NCc1ccco1)C1(S(=O)(=O)c2ccc(Cl)cc2)CC1	x	-7.1	x	2.9	x
COC(=O)c1[nH]c2ccc(Cl)cc2c1NC(=O)C1CC1	x	13.2	x	8.7	1.2
O=C(COc1cccc(F)c1)N1c2ccccc2Sc2ccccc21	x	19.1	x	x	x
c1ccc(CSc2n[nH]c(-c3ccco3)n2)cc1	x	21.3	x	27.5	12.6
Cc1ccc(-c2ccc(=O)n(CC(=O)NCCN(C)C)n2)cc1	x	1.6	x	-4.6	x
N=C1C(c2nc3ccccc3s2)=C(O)CN1Cc1ccco1	x	88.4*	x	52.6*	x
